Shown are actives, neighbours in structure and some others; about 2.8% of the full set was active somewhere.
S2 tox: cell viability loss in ATXN counter-screen. Potency, µM (titrated, usually from 56.7 µM), most hits filed as cytotoxic. S2 cells (HEK-293 line with an ATXN2-luciferase reporter) viability, CellTiter-Fluor protease fluorescence, 24 h. 0.49% of 400,000 active; note: potency is the fitted concentration of half-maximal effect; nearly all actives have a fitted effect of over 40% in size
HepG2 tox-1: counter-screen for TGF-b inhibitors: cytotoxicity in HepG2 cells. Potency, µM (series often up to 46.1 µM), without a hit: at the highest dose activity change, negative = cytotoxicity, usual class: cytotoxic. 0.76% of 410,000 active. HepG2 CAGA-GFP viability, ATP luminescence, 18 h; note: potency is the fitted concentration of half-maximal effect
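CellTiter-Glo luminescence gave cytotoxicity after 18 hours at 37 degrees C. The cells were HepG2 CAGA-GFP in 1% FBS DMEM, stimulated with 500 pg/mL TGF-beta after compound addition. %Activity was normalised to no-cell wells (complete cell-killing) and DMSO (no toxicity), and curves were fitted and classified.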
Six1-Eya2 blk: Six1/Eya2 interaction inhibition. AlphaScreen GST-Six1/His-Eya2 binding, biochemical; hits give low values. activity change, % (test concentration not listed). 0.56% of 360,000 active. AID 651725; in the data active = activity change below about -65%; inconclusive = mostly about -30% to -63%; note: % is set by controls: 0 for no effect and ±100 for the full control effect
Target sequence (O00167 whole entry, looked up): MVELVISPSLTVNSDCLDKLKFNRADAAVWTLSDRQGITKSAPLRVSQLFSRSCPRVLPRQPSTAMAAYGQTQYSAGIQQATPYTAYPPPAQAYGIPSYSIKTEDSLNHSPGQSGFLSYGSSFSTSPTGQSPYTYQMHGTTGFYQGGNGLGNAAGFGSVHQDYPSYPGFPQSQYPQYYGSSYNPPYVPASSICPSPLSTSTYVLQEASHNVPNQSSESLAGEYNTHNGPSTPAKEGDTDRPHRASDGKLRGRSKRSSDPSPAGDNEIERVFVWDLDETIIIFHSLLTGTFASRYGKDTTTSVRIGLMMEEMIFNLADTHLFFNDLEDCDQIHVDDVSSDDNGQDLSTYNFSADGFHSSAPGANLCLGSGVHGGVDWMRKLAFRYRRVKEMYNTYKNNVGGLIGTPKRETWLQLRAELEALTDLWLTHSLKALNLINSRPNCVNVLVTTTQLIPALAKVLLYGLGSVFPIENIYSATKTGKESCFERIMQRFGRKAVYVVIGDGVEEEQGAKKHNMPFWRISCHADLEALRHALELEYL
Target sequence (Q15475 whole entry, looked up): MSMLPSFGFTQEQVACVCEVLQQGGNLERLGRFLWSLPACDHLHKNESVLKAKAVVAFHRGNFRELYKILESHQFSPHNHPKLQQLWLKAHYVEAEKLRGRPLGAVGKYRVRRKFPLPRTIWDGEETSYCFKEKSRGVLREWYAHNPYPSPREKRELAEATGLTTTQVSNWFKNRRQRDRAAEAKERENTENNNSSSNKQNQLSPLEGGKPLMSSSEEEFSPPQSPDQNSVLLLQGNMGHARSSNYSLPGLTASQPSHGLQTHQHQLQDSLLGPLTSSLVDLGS
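AlphaScreen luminescence read after one hour at 37 °C in darkness. Pin-transferred compounds met GST-Six1 and His-Eya2 protein (5X stock 250 nM/500 nM) plus glutathione donor and Ni-chelate acceptor beads (5X, 50 ug/mL).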
CtBP-E1A blk: inhibitors of CtBP/E1A interaction. AlphaScreen GST-E1A/His-CtBP binding, 1536-well; hits give low values. activity change, % (test concentration not listed). 0.49% of 340,000 active; in the data active = activity change below about -65%; inconclusive = mostly about -30% to -63%; note: % is set by controls: 0 for no effect and ±100 for the full control effect
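AlphaScreen with 125 nM GST-E1A and 125 nM His-CtBP (5X stocks) in Tris pH 8.0, 300 mM NaCl, BSA, Tween 20, TCEP. Compounds preincubated 2 h at 37 deg C, then glutathione donor/nickel acceptor beads added for 1 h at 37 deg C in dark.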
ATXN2 expr inh: ATXN2 expression inhibition; HEK-293 ATXN2-luciferase reporter, luminescence, 24 h; Potency, µM (highest dose often 57 µM), inactives show top-dose activity change, negative = inhibition, usual class: inhibitors; 0.72% of 360,000 active; AID 1745845; note: potency is the fitted concentration of half-maximal effect; % is set by controls: 0 for no effect and ±100 for the full control effect; nearly all actives have a fitted effect of over 55% in size
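ATXN2-luciferase reporter cells (luciferase flanked by upstream and downstream ATXN2 gene portions) were treated 24 h at 37 °C with compounds at up to 57 uM. SteadyGlo luminescence gave expression; GF-AFC fluorescence gave viability.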
TGFb SMAD3 inh: blocks TGF-b signaling; HepG2 CAGA-GFP TGF-b/SMAD3 reporter, GFP fluorescence, 18 h; TGF-beta stimulated, 500 pg/mL final; Potency, µM (top dose mostly 46.1 µM), for the others: at the top dose activity, negative = inhibition, hits mostly inhibitors; 1.2% of 410,000 active; AID 588855; note: potency is the fitted concentration of half-maximal effect; % is set by controls: 0 for no effect and ±100 for the full control effect; nearly all actives have a fitted effect of over 65% in size
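First, reporter cells (HEPG2 CAGA-GFP) rested 2 h at 37 degrees C. Next, compounds were pinned in and TGF-beta added to 500 pg/mL final. After 18 h, GFP was imaged per cell and summed per well.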
TGFb CAGA inh: confirmation of TGF-b signaling inhibitors in HepG2 reporter cells | shares compounds with TGFb SMAD3 inh | Potency, µM (series often up to 46.1 µM), inactives show top-dose activity, negative = inhibition, actives largely listed as inhibitors | HepG2 CAGA-GFP TGF-b reporter, GFP fluorescence, 18 h; cells stimulated with TGF-beta, 500 pg/mL | AID 720534 | 63% of 1,600 active; note: potency is the fitted concentration of half-maximal effect; % is set by controls: 0 for no effect and ±100 for the full control effect; nearly all actives have a fitted effect of over 65% in size
HepG2 tox-2: toxic to HepG2 cells in TGF-b counterscreen; shares compounds with TGFb SMAD3 inh; HepG2 CAGA-GFP viability, ATP luminescence, 18 h; cells stimulated with TGF-beta, 500 pg/mL; Potency, µM (series often up to 46.1 µM), for the others: at the highest dose activity, negative = cytotoxicity, hits mostly inhibitors; 27% of 1,600 active; AID 720535; note: potency is the fitted concentration of half-maximal effect; % is set by controls: 0 for no effect and ±100 for the full control effect; nearly all actives have a fitted effect of over 70% in size
TGFb CCL64 inh: TGF-b inhibition, CCL64 orthogonal assay | Potency, µM (top dose mostly 46.1 µM), without a hit: at the highest dose activity, negative = inhibition, usual class: inhibitors | shares compounds with TGFb SMAD3 inh | 41% of 1,600 active | CCL64 CAGA-GFP reporter, TGF-b stimulated, GFP fluorescence, 18 h | AID 720536; note: potency is the fitted concentration of half-maximal effect; nearly all actives have a fitted effect of over 65% in size
TGFb COP inh: blocks TGF-b signaling in HepG2 COP reporter | 3% of 1,600 active | AID 720537 | HepG2 COP-GFP TGF-b reporter, GFP fluorescence, 18 h; cells stimulated by added recombinant TGF-beta | Potency, µM (highest dose often 46.1 µM), without a hit: at the top dose activity, negative = inhibition, usual class: inhibitors | shares compounds with TGFb SMAD3 inh; note: potency is the fitted concentration of half-maximal effect; nearly all actives have a fitted effect of over 70% in size
* marks the source's active call; other numbers are inactive results; i = inactive; ? = inconclusive; . = no result shown. Unless noted, calls come from the whole dose curve; as a rule, active = well fitted curve in the direction sought with a large enough effect; inconclusive = small, poorly fitted or top-dose-only effect, or another doubt; inactive = no such curve, though single readings can be large; an effect the other way counts as inactive or inconclusive.

SMILES	S2 tox	HepG2 tox-1	Six1-Eya2 blk	CtBP-E1A blk	ATXN2 expr inh	TGFb SMAD3 inh	TGFb CAGA inh	HepG2 tox-2	TGFb CCL64 inh	TGFb COP inh
Cc1cccc(N2CCN(C(=O)CCCSc3nc4ccccc4[nH]3)CC2)c1C	i	-34%	-1	3	-22%	?	?	?	13µM*	41%
CC(OC(=O)Cc1ccc(F)cc1)C(=O)NCc1ccc2c(c1)OCO2 (stereo not drawn)	i	-5%	6	7	-2%	?	-28%	2%	8%	6%
Cc1ccc(Cc2c(C)nn(-c3nc(C)c(C(=O)N4CCCCC4C)s3)c2C)cc1 (stereo not drawn)	i	-3%	.	.	5%	3%	.	.	.	.
Cc1cc(/C=N/NC(N)=S)c(C)n1-c1cccc(Cl)c1	?	-19%	-13	-14	-19%	11µM*	15µM*	-24%	16µM*	44%
CN=c1sc2c(n1C)C(=O)c1ccccc1C2=O	.	2.2µM*	-29	5	?	1.4µM*	1.8µM*	2.6µM*	5.2µM*	4.6µM*
Nc1ccccc1C(=O)NN=Cc1cccnc1	i	1%	-4	-6	1%	11%	.	.	.	.
O=C(NCCc1cccs1)C1CC(c2ccccc2F)=NO1 (stereo not drawn)	i	3%	7	5	23%	?	-2%	7%	1%	1%
O=C(CCC(=O)N1CCSc2ccccc21)NCc1cccc(Cl)c1	i	-19%	-3	6	-8%	?	?	-8%	7%	-1%
O=C(NCCc1c[nH]c2ccccc12)OCCCCOC(=O)NCCc1c[nH]c2ccccc12	18µM*	-42%	-21	-8	?	10µM*	?	16µM*	18µM*	41%
O=C1/C(=C/c2ccccc2)CCC1C1CCCC1 (stereo not drawn)	i	5%	13	-14	19%	20%	.	.	.	.
Cc1ccc(-c2nnc(Cc3ccc(Cl)cc3)o2)cc1	i	-4%	3	16	43%	?	.	.	.	.
CCC(=O)OCCNc1cc(SCCC(=O)OC)c2nonc2c1[N+](=O)[O-]	i	-75%	-7	-16	8%	?	.	.	.	.
Nc1c(S(=O)(=O)O)cc(Nc2ccc(Nc3nc(Cl)nc(Nc4ccc(S(=O)(=O)O)cc4)n3)c(S(=O)(=O)O)c2)c2c1C(=O)c1ccccc1C2=O	.	-22%	.	.	.	-4%	.	.	.	.
CC[C@]12c3[nH]c4cc(-c5ccco5)ccc4c3CCN1C(=O)[C@@H](CC(=O)NCc1cccc(C(F)(F)F)c1)C[C@@H]2C(=O)N1CCN(C(=O)C2CC2)CC1	?	-5%	-9	-8	?	10µM*	15µM*	?	?	25%
O=C(Nc1ccc(F)cc1)Nc1ccc(N2CCCC2)c(S(=O)(=O)Nc2ccccc2Cl)c1	?	-4%	-9	-1	?	4µM*	4.1µM*	7.3µM*	5.8µM*	109%
C[C@]12c3[nH]c4ccc(Cl)cc4c3CCN1C(=O)[C@@H](CC(=O)NCCC1=CCCCC1)C[C@@H]2C(=O)N1CCOCC1	?	-26%	-10	-1	?	?	16µM*	-9%	?	2%
Cc1cc(Cl)n2c(nc3cc(F)c(F)cc32)c1C#N	?	-28%	0	3	?	6.3µM*	1.3µM*	5.8µM*	1.3µM*	18µM*
C[C@]12c3[nH]c4cc(-c5ccco5)ccc4c3CCN1C(=O)[C@@H](CC(=O)NCc1cccc(C(F)(F)F)c1)C[C@@H]2C(=O)N1CCCCC1	?	-28%	-14	-15	?	7.9µM*	16µM*	?	?	55%
CCOc1ccc(CCN2C(=S)N([C@@H](Cc3ccccc3)CN3CCCC3CN3C(=S)NC[C@@H]3Cc3ccccc3)C[C@@H]2Cc2ccc(O)cc2)cc1 (stereo partly drawn)	?	.	-2	20	-2%	.	.	.	.	.
CCCCNc1c(-c2ccc(OC)c(SC3CCCCC3)c2)nc2cc(C)ccn12	?	-50%	-23	-19	?	20µM*	?	?	16µM*	35%
CN=c1sc(C(=O)Nc2ccccc2)c(C)n1C	i	-1%	-1	-3	-7%	-6%	.	.	.	.
Cc1ccc(F)cc1S(=O)(=O)NCc1nc(N2CCCC2)c2cccc(C)c2n1	i	.	.	.	.	.	.	.	.	.
CC(=O)N1CCc2cc(Br)cc(S(=O)(=O)N3CCN(c4cccc(C)c4)C(C)C3)c21 (stereo not drawn)	i	-4%	.	.	0%	-11%	.	.	.	.
COCc1c(C(=O)N2CCN(C3CCCC3)CC2)cnn1-c1nccc(-c2cccs2)n1	i	.	.	.	.	.	.	.	.	.
CC1=C(C(=O)N(C(C)C)C(C)C)CC(CC(=O)NCCCCc2ccccc2)C(=O)N1Cc1ccc(F)cc1 (stereo not drawn)	?	3%	-3	-2	?	7.9µM*	?	-6%	23µM*	-4%
COc1cc(/C(C)=N\NC(N)=S)cc(OC)c1OC	i	-2%	1	-10	-4%	-2%	.	.	.	.
Cc1cc(NC(=O)CS(=O)(=O)c2cn(Cc3cccc(Cl)c3)c3ccccc23)no1	?	4%	-12	-5	0%	18µM*	12µM*	-11%	-23%	21%
Cc1ccc(C)c(N2N=C(C(=O)Nc3ccccc3N3CCCC3)CCC2=O)c1	i	-22%	-15	0	-14%	22µM*	12µM*	-14%	?	2%
